Each structure is given as a SMILES string. Among all 71,000 compounds or so, about 1,300 (1.8%) were called active. This is one part of a sample in which actives are shown more often than they occur. Values without a mark were called inactive. The call rests on the fitted dose curve.
Potency means the concentration at half of the fitted maximal effect.

Sequence of Beta-lactamase (Escherichia coli (strain K12)) (P00811 whole entry, looked up): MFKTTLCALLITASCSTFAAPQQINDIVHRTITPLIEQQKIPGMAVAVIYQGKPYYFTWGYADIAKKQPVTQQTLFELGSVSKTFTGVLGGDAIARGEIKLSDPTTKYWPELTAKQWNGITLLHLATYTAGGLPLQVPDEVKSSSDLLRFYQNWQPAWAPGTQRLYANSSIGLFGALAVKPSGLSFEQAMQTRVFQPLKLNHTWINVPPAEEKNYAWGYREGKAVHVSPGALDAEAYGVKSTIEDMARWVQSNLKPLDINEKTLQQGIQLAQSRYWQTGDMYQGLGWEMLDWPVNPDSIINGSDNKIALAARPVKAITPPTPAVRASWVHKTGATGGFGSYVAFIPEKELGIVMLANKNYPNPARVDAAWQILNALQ

In the test the target is Beta-lactamase (Escherichia coli (strain K12)) (UniProt P00811). The test is described as follows: Promiscuous and Specific Inhibitors of AmpC Beta-Lactamase (assay without detergent). On activity change, negative = inhibition: % of control where 0% means no effect. Conditions: AmpC nitrocefin hydrolysis, absorbance 480 nm, no detergent; series mostly up to 28.7 µM; activity change, negative = inhibition: at the top concentration. A digest of the protocol:
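Enzyme, pH 7.0 phosphate. Compound titrations were pre-incubated with AmpC for 15 min at room temperature before nitrocefin (stock 800 uM) addition; product formation was recorded at 480 nm every 20 s for 4 min.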
For `Cc1ccc(CNC(=O)CCCNC(=O)c2ccc(Cl)cc2)n1C`, the “activity change, negative = inhibition” value was 57.8%.

Consider `COc1cccc(NC(=O)Nc2nnc(N3CCCCC3C)s2)c1` (stereo unspecified), for which the Potency is 2.51 µM [single pt active] (active).

Turning to `O=C(CN1C(=O)COc2ccccc21)Nc1ccc(F)cc1`, the Potency was 3.98 µM [single pt active] (active).

On to `Cn1nc(-c2ccc(Cl)cc2)c2cc(C(=O)NCc3ccco3)sc21`, for which the Potency is 3.16 µM (active).

In the case of `Oc1c(Cl)cc(Cl)c(Cl)c1Cc1c(O)c(Cl)cc(Cl)c1Cl`, the Potency is 5.01 µM (active).

As to `COCCNC(=O)CN1C(=O)CSc2ncccc21`, the “activity change, negative = inhibition” value was -21.6%.

For the compound `O=C(NCc1ccco1)c1nc(-c2ccccc2)n(-c2ccccc2)n1`, the “activity change, negative = inhibition” value is 8.2%.

Take `c1ccc2c(c1)OCC(CNc1ncnc3nc[nH]c13)O2` (stereo unspecified): the “activity change, negative = inhibition” value was 8.2%.

Take `CC1(C)SC2c3ccccc3C(=O)N2[C@@H]1C(=O)NCc1ccco1` (stereo partly specified): the “activity change, negative = inhibition” value is 7.2%.

Take `N#C/C(=C1\CCCN1)c1nc(-c2ccccc2)cs1`: the “activity change, negative = inhibition” value is 1.9%.

As to `O=C(C1CCN(S(=O)(=O)c2cnc[nH]2)CC1)N1CCN(Cc2ccc3c(c2)OCO3)CC1`, the “activity change, negative = inhibition” value is 19.4%.

Regarding `CNC(=O)Nc1cc(C(C)(C)C)no1`, the “activity change, negative = inhibition” value was 0.5%.

Regarding `COc1ccc(C)cc1S(=O)(=O)NC1CCCCC1`, the “activity change, negative = inhibition” value was 23.8%.

Consider `O=C(Cn1c(=S)nc2ccccn21)N1CCc2ccccc2C1`, for which the “activity change, negative = inhibition” value is 3.2%.

Turning to `COc1ccc(-c2nc(CS(=O)CC(=O)N3CCc4ccccc4C3)c(C)o2)cc1` (stereo unspecified), the “activity change, negative = inhibition” value was 91.4%.

For `Oc1ccc2ccccc2c1C=NCc1c(O)ccc2ccccc12`, the activity change, negative = inhibition is -20.6% [at 5.75 µM].

Take `CC(C)C[C@@H](CC(=O)N[C@@H](CCC(=O)O)CC(=O)O)NC(=O)[C@@H]1CCCC[C@H]1NC(=O)C[C@@H](NC(=O)C[C@H](Cc1c[nH]c2ccccc12)NC(=O)[C@@H]1CCCC[C@H]1N)C(C)C`: the “activity change, negative = inhibition” value is 150%.

Regarding `N#CC1=C(N)Oc2cc(O)ccc2C1C1CCCCC1` (stereo unspecified), the “activity change, negative = inhibition” value is -9.2%.

On to `O=C(Cc1ccccc1)n1nc(-c2ccccc2)nc1NCc1ccco1`, for which the Potency is 3.98 µM [single pt active] (active).

In the case of `COc1ccc(CCn2nnnc2C(c2ccccc2)N2CCN(C)CC2)cc1OC` (stereo unspecified), the “activity change, negative = inhibition” value is 15.3%.

As for `O=C(NCc1ccc2c(c1)OCO2)C1CCCN(S(=O)(=O)c2cccs2)C1` (stereo unspecified), the Potency was 3.98 µM [single pt active] (active).

Turning to `O=C(COc1ccc2oc3c(c2c1)CCCC3)Nc1ccccn1`, the “activity change, negative = inhibition” value is -0.5%.

With `CCOc1ccc(C(C)C)cc1S(=O)(=O)n1nc(C)cc1C`, the “activity change, negative = inhibition” value was 36.2%.

On to `Fc1cccc(/C=N\N=C/c2cccc(F)c2)c1`, for which the “activity change, negative = inhibition” value was 11.7%.

Take `COC(=O)c1ccc(C(NC(=O)OCc2ccccc2)/C(C)=C/[C@@H](C)C(=O)NCc2cc(C)on2)cc1` (stereo partly specified): the “activity change, negative = inhibition” value was 79.5%.

Turning to `CCOc1ccccc1C1CC(c2ccccc2)Nc2nc(N)nn21` (stereo unspecified), the Potency is 3.98 µM [single pt active] (active).

On to `COC(=O)N1CCC[C@@]2(CCN(C(=O)NC(C)C)C2)C1`, for which the “activity change, negative = inhibition” value is 22.8%.

For the compound `CC1(C)CC(=O)C=C(NC2CC(C)(C)NC(C)(C)C2)C1`, the “activity change, negative = inhibition” value is -7.6%.

Regarding `Cc1cccc(CC(=O)Nc2c3c(nn2-c2cccc(Cl)c2)CS(=O)C3)c1` (stereo unspecified), the “activity change, negative = inhibition” value was 44.1%.

Regarding `Fc1ccc2nc(Nc3nc4c(s3)CCCC4)sc2c1`, the “activity change, negative = inhibition” value is -20.6%.

In the case of `O=C(NC1CCCCC1)n1c(=O)oc2cc(S(=O)(=O)N3CCCCC3)ccc21`, the “activity change, negative = inhibition” value is -14.2%.

For the compound `CC1=CC(C)(C)N(C(=O)CSc2nccn2C)c2cc(C)ccc21`, the “activity change, negative = inhibition” value was 45.9%.

On to `Cc1ccc(S(=O)(=O)N2CC(=O)Nc3ccccc32)cc1C`, for which the “activity change, negative = inhibition” value was 2.2%.

For `NCC[Se][Se]CCN`, the activity change, negative = inhibition is 1.6% [at 5.75 µM].

Regarding `COc1ccc2c(c1)OC(O)(C(F)(F)C(F)F)CC2=O` (stereo unspecified), the “activity change, negative = inhibition” value was -0.7%.

For the compound `CCn1c(=N)c(S(=O)(=O)c2ccc(F)cc2)cc2c(=O)n3ccccc3nc21`, the “activity change, negative = inhibition” value was 35.4%.

With `CCN1CCN(Cc2c(O)ccc3c(=O)c(-c4ccc(OC)c(OC)c4)c(C(F)(F)F)oc23)CC1`, the “activity change, negative = inhibition” value was 51.9%.

With `c1ccc(Nc2nc(-c3ccncc3)cs2)nc1`, the “activity change, negative = inhibition” value was 27.9%.

`COC(=O)C1=C(C)Nc2ncnn2C1c1ccco1` (stereo unspecified): the “activity change, negative = inhibition” value is -4.6%.

With `CCN(CC)C(=O)CSc1nnc(-c2cccc(OC)c2)o1`, the “activity change, negative = inhibition” value is 25.2%.

`COc1ccc(-c2nc(CS(=O)CC(=O)N3CCC4(CC3)OCCO4)c(C)o2)cc1` (stereo unspecified): the “activity change, negative = inhibition” value was 41.7%.

On to `COc1ccc2[nH]cc(CCNc3nc(-c4cccc(NS(C)(=O)=O)c4)nc4ccccc34)c2c1`, for which the “activity change, negative = inhibition” value was -19.8%.

Turning to `COC(=O)N1CCC2(CCCN(Cc3ccccc3OC)C2)CC1`, the “activity change, negative = inhibition” value is 0.4%.

On to `c1ccc(CCN2CCN=C2Cc2ccccc2)cc1`, for which the activity change, negative = inhibition is 13.3% [at 5.75 µM].

`Cc1nc2ccc(S(=O)(=O)NC(C(=O)N3CCCCCC3)C(C)C)cc2s1` (stereo unspecified): the Potency is 3.98 µM [single pt active] (active).

As to `O=C(CCCn1c(=O)[nH]c2cc(Cl)ccc2c1=O)NCCN1CCN(c2ccccc2)CC1`, the “activity change, negative = inhibition” value is 92.9%.

Regarding `O=C(c1ccco1)N1CCN(C(=O)C2CC(c3ccc(F)cc3)=NO2)CC1` (stereo unspecified), the Potency was 3.98 µM [single pt active] (active).

Regarding `O=C(c1ccco1)N1CCN(C(=O)C2CC(c3ccc(Cl)c(Cl)c3)=NO2)CC1` (stereo unspecified), the “activity change, negative = inhibition” value is 99.9%.

For the compound `O=C(c1ccco1)N1CCN(C(=O)C2c3ccccc3Oc3ccccc32)CC1`, the “activity change, negative = inhibition” value is 70.7%.

Consider `COc1ccccc1NC(=O)C1=C(C)Nc2ncnn2C1c1ccc(C)o1` (stereo unspecified), for which the “activity change, negative = inhibition” value was 2.7%.

With `CCc1nnc(NC(=O)CSc2nnc(COc3ccc(C#N)cc3)n2-c2ccccc2)s1`, the “activity change, negative = inhibition” value was 49%.

Source of the values: PubChem BioAssay AID585 (National Center for Advancing Translational Sciences (NCATS), 2007).
